The values that follow come from PubChem BioAssay AID1508621 (National Center for Advancing Translational Sciences (NCATS), 2021).

A short description of this experiment: Confirmatory qHTS for Identification of Small Molecule Inhibitors of Huntingtin Promoter Activity. Also: nearly all actives have a fitted effect of over 65% in size. In a few lines: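 HEK293 luciferase reporter cells, 2,500/well, cultured 24 h, then exposed to compounds at up to 57.5 uM final for 24 h at 37C. Firefly luciferase luminescence read; normalized to vehicle (0%) and zero RLU (-100%).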

Records with an inconclusive call do not appear. Entries that show only a call come without a potency. Active and inactive are the calls of the source. Calls follow the shape of the dose curve; as a rule, active = well fitted inhibition curve with a large enough effect; inconclusive = small, poorly fitted or top-dose-only effect; inactive = no such curve, though single readings can be large or run the other way.
Potency is read from the fitted curve at half-maximal effect.

For the molecule `Cn1cnc(=N)c2[nH]cnc21`, the Potency entry is “inactive”.

Consider `O=C(Nc1ccccc1)c1ccc(Cl)c(S(=O)(=O)Nc2ccccc2)c1`, for which the Potency result is “inactive”.

In the case of `Cc1ccc(NC(=O)c2ccc(C)c(S(=O)(=O)N3CCCCCC3)c2)cc1`, the Potency result was “inactive”.

Consider `CCN(Cc1ccccc1)C(=O)c1cc(-c2ccccc2)n[nH]1`, for which the Potency result is “inactive”.

With `COc1ccccc1C1Nc2c(sc3nc(C)cc(C)c23)C(=O)N1c1ccccc1` (configuration not stated), the Potency result is “inactive”.

With `Cc1csc2nc(COC(=O)c3ccccc3NC(=O)c3ccccc3Cl)cc(=O)n12`, the Potency result was “inactive”.

As to `Cc1c(NS(C)(=O)=O)cccc1-c1nc2ccccc2s1`, the Potency entry is “inactive”.

As for `O=c1cc(-c2ccccc2)oc2cc(O)cc(O)c12`, the Potency entry is “inactive”.

`O=C(CN(c1cccc(C(F)(F)F)c1)S(=O)(=O)c1ccccc1)Nc1cccc(Cl)c1`: the Potency was 26.9 µM (active).

As for `CN(C)c1ccc(C(=O)NCCCCCCC(=O)NO)cc1`, the Potency result is “inactive”.

With `Cc1ccccc1OCc1ccc(-c2nc(C#N)c(NCc3cccnc3)o2)o1`, the Potency was 19 µM (active).

Regarding `COc1ccc(S(=O)(=O)Nc2cc3c(cc2NCc2ccccc2)n(C)c(=O)n3C)cc1OC`, the Potency entry is “inactive”.

In the case of `COC(=O)c1c(C)oc2ccc(N(C(=O)c3ccncc3)S(=O)(=O)c3ccc(OC)cc3)cc12`, the Potency was 3.79 µM (active).

For `CN(C)c1ccc(Nc2nc(N)n(C(=O)c3c(F)cccc3F)n2)cc1`, the Potency entry was “inactive”.

Turning to `COc1ccccc1NC(=O)CN1C(=O)C(C)(C)c2ccccc21`, the Potency entry was “inactive”.

Consider `COc1ccc(C(=O)Nc2cccc(-c3cn4ccsc4n3)c2)c(OC)c1`, for which the Potency result is “inactive”.

Consider `CC(=O)c1ccc(NS(=O)(=O)c2ccc3[nH]c(=O)[nH]c3c2)cc1`, for which the Potency result was “inactive”.
